A short description of assay [1]: ATG_CRE_CIS: Attagene CIS-FACTORIAL HepG2 Assay for human cAMP Responsive Element (CRE) binding protein 3 (AID 2282926). The settings on record: HepG2 CRE cis-reporter, Attagene multiplexed mRNA; actives raise or lower the signal. In a few lines:
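Readout: fluorescently labelled reporter transcripts resolved by capillary electrophoresis after RT-PCR, taken 24 h post-dosing in transfected HepG2. Endogenous transcription factor activity drives each cis-element reporter; gain or loss of signal fitted relative to DMSO control.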

In assay [2] the target is CCAAT/enhancer-binding protein beta (Homo sapiens) (UniProt P17676). The experiment in a line: ATG_C_EBP_CIS: Attagene CIS-FACTORIAL HepG2 Assay for human CCAAT/Enhancer Binding Protein (C/EBP) beta (AID 2282927). The following applies: HepG2 Attagene cis-factorial transcription factor reporter; actives raise or lower the signal. In a few lines: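 HepG2, transient MRTU transfection, 24 h treatment. RT-PCR plus CE fluorescence; DMSO negative control, bidirectional fit.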
CCAAT/enhancer-binding protein beta (Homo sapiens), sequence (P17676 whole entry, looked up): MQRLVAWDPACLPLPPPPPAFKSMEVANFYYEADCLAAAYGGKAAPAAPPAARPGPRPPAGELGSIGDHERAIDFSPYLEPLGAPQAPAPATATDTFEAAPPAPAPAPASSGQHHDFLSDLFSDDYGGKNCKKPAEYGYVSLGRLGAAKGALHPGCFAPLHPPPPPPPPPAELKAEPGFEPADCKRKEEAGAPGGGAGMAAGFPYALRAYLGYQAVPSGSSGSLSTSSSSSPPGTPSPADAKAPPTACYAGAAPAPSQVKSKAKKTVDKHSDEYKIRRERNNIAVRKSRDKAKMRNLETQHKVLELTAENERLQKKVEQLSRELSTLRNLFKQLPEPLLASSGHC

Assay [3] is described as follows: ATG_CMV_CIS: Attagene CIS-FACTORIAL HepG2 Assay for human CMV (Internal Marker) (AID 2282928).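 Also: endpoint acts as a background internal control marker rather than a target.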 The following applies: HepG2 CMV promoter reporter, transcription factor profiling; actives raise or lower the signal. In a few lines: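 Bidirectional fits against DMSO are applied to reporter mRNA, read by RT-PCR with capillary electrophoresis, from HepG2 cells exposed 24 h. The endpoint serves as an internal CMV background marker within the cis-factorial reporter panel.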

Assay [4] addresses Aryl hydrocarbon receptor (Homo sapiens) (UniProt P35869). The experiment in a line: ATG_Ahr_CIS: Attagene CIS-FACTORIAL HepG2 Assay for human Aryl Hydrocarbon Receptor (Ahr) (AID 2282930). The following applies: HepG2 AhR cis-factorial reporter transcription; actives raise or lower the signal. The essentials:
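Endogenous factor activity is tracked through cis-promoter reporter units transfected into HepG2 cells. Transcript levels at 24 h are read by fluorescent RT-PCR and capillary electrophoresis, with activity in either direction scored relative to DMSO.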

Assay [5] is described as follows: ATG_AP_1_CIS: Attagene CIS-FACTORIAL HepG2 Assay for human Activator Protein 1 (AP-1) (AID 2282931). The settings on record: HepG2 Attagene cis-factorial AP-1 reporter mRNA; actives raise or lower the signal. The essentials:
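Reporter transcripts were measured 24 h after dosing by RT-PCR and capillary electrophoresis of fluorescent fragments. Cells: HepG2 carrying transfected cis-regulated reporter constructs reading endogenous factor activity. Gain or loss fitted against DMSO.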

A short description of assay [6]: ATG_AP_2_CIS: Attagene CIS-FACTORIAL HepG2 Assay for human Activator Protein 2 (AP-2) (AID 2282932). The settings on record: HepG2 AP-2 cis-reporter, Attagene transcription factor profiling; actives raise or lower the signal. The essentials:
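Liver-derived HepG2 line, cis-reporter system measuring endogenous factors; 24 h dosing; reporter mRNA detected by fluorescent RT-PCR and capillary electrophoresis.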

The nature of assay [7]: ATG_BRE_CIS: Attagene CIS-FACTORIAL HepG2 Assay for human Bone Morphogenetic Protein (BMP) Response Element (BRE) (AID 2282933). The settings on record: HepG2 BMP response element reporter, Attagene transcription factor profiling; actives raise or lower the signal. The essentials:
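Gain- or loss-of-signal was derived by bidirectional fitting against DMSO controls. The signal came from reporter mRNA, measured by RT-PCR and capillary electrophoresis, in HepG2 cells transiently carrying multiple reporter units and dosed for 24 h.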

Assay [8] has as its target Retinoic acid receptor alpha (Homo sapiens) (UniProt P10276). The experiment in a line: ATG_DR5_RAR_CIS: Attagene CIS-FACTORIAL HepG2 Assay for human Retinoic Acid Receptor Alpha (RARE), DR5 submotif (AID 2282934).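 As to AC50: reporter responds to endogenous RAR alpha beta and gamma in HepG2 not RARA alone.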 The following applies: HepG2 Attagene cis-factorial RARE DR5 reporter, mRNA; actives raise or lower the signal. The essentials: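 After 24 h of chemical exposure, transiently transfected HepG2 cells were lysed for total RNA; the DR5-regulated reporter transcript was quantified via RT-PCR and capillary electrophoresis, with activity fitted bidirectionally against DMSO.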

Assay [9] addresses Transcription factor E2F1 (Homo sapiens) (UniProt Q01094). The experiment in a line: ATG_E2F_CIS: Attagene CIS-FACTORIAL HepG2 Assay for human E2F Transcription Factor 1 (AID 2282935). The following applies: HepG2 Attagene cis-reporter, E2F reporter RNA transcripts; actives raise or lower the signal. In a few lines: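 Liver-derived HepG2 cells expressing transfected promoter-driven reporter units received test chemical for 24 hours. Signal gains or losses were fitted bidirectionally against DMSO.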

The nature of assay [10]: ATG_E_Box_CIS: Attagene CIS-FACTORIAL HepG2 Assay for human Enhancer Box (E-box) (AID 2282936). The settings on record: HepG2 E-box cis-reporter transcription, actives raise or lower the signal. The essentials: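 In this cell-based setup, HepG2 cells bearing transfected promoter-driven reporter units were exposed to chemicals for 24 h; reporter transcripts were amplified, 6-FAM-labelled, cut with HpaI and sized by capillary electrophoresis.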

Assay [11] in a line: ATG_M_61_CIS: Attagene CIS-FACTORIAL HepG2 Assay for M61 Transcription Factor (Internal Marker) (AID 2282937). The settings on record: HepG2 Attagene CIS-FACTORIAL M61 internal marker reporter; actives raise or lower the signal. The essentials:
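Readout: fluorescent reporter mRNA fragments resolved by capillary electrophoresis after RT-PCR. Transiently transfected human HepG2 cells carried MRTU constructs reporting endogenous TF activity; 24 h chemical exposure; gain or loss of signal fitted relative to DMSO.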

A short description of assay [12]: ATG_EGR_CIS: Attagene CIS-FACTORIAL HepG2 Assay for human Early Growth Response 1 (EGR1) (AID 2282938). The settings on record: HepG2 Attagene CIS-FACTORIAL EGR reporter mRNA; actives raise or lower the signal. In a few lines:
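Read-out: fluorescent reporter-mRNA fragments resolved by capillary electrophoresis after RT-PCR, 24 h post-dose in transiently transfected HepG2. Endogenous transcription-factor activity reported via cis-element-regulated reporter units; gain or loss fitted relative to DMSO.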

Assay [13] is described as follows: ATG_M_19_CIS: Attagene CIS-FACTORIAL HepG2 Assay for M19 Transcription Factor (Internal Marker) (AID 2282939). The following applies: HepG2 Attagene CIS-FACTORIAL M19 internal marker reporter; actives raise or lower the signal. The essentials: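 Following a 24 h exposure, RNA from transfected HepG2 cells was reverse-transcribed, PCR-amplified with reporter-specific primers, end-labelled with 6-FAM and HpaI-digested before capillary separation. Values represent gain or loss versus DMSO.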

Assay [14] can be described thus: ATG_ERE_CIS: Attagene CIS-FACTORIAL HepG2 Assay for Estrogen Response Element (ERE) (AID 2282940). The following applies: HepG2 ERE cis-reporter, Attagene RNA transcript; actives raise or lower the signal. The essentials:
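HepG2, transient cis-reporter units, 24 h exposure. RNA isolated, oligo(dT) RT, reporter-specific PCR, FAM extension, HpaI cut, CE detection. Gain/loss-of-signal vs DMSO.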

The target of assay [15] is Hepatocyte nuclear factor 3-beta (Homo sapiens) (UniProt Q9Y261). Put plainly: ATG_FoxA2_CIS: Attagene CIS-FACTORIAL HepG2 Assay for human Forkhead box A2 (FOXA2) (AID 2282942). The settings on record: HepG2 cis-reporter transcription factor activity, 24 h; actives raise or lower the signal. The essentials:
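Readout: fluorescent reporter transcripts resolved by capillary electrophoresis after RT-PCR. Transiently transfected HepG2, 24 h compound exposure, endogenous TF activity at cis promoter elements. Gain or loss of signal fitted relative to DMSO.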

A short description of assay [16]: ATG_FoxO_CIS: Attagene CIS-FACTORIAL HepG2 Assay for human Forkhead box O (FoxO) (AID 2282943). The following applies: HepG2 Attagene cis-reporter, FoxO element, mRNA; actives raise or lower the signal. The essentials: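 Transfected HepG2 reporter cells exposed to test chemical for 24 h; reporter RNA measured by reverse transcription, PCR and fluorescent capillary electrophoresis; curves fitted for increases and decreases against DMSO.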

Assay [17] can be described thus: ATG_GATA_CIS: Attagene CIS-FACTORIAL HepG2 Assay for human GATA Binding Protein (AID 2282944). The settings on record: HepG2 GATA cis-element reporter, Attagene multiplex mRNA; actives raise or lower the signal. The essentials: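 DMSO serves as negative control and baseline for bidirectional fitting of reporter mRNA changes. HepG2 cells bearing transiently transfected cis-promoter reporters were exposed 24 h; transcripts detected via RT-PCR and capillary electrophoresis.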

Assay [18] in a line: ATG_DR4_LXR_CIS: Attagene CIS-FACTORIAL HepG2 Assay for human Liver X Receptor (LXR), DR4 submotif (AID 2282929). The settings on record: HepG2 Attagene DR4 cis-reporter, mRNA transcription; actives raise or lower the signal. In a few lines:
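Readout: reporter transcript fluorescence after RT-PCR and capillary electrophoresis, fitted bidirectionally against DMSO controls. Human HepG2 liver cells carried transiently transfected multiplexed reporter constructs; endogenous transcription factor activity measured 24 h post-dosing.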

Assay [19] can be described thus: ATG_Ets_CIS: Attagene CIS-FACTORIAL HepG2 Assay for human Erythroblast Transformation Specific (ETS) (AID 2282941). The settings on record: HepG2 ETS cis-reporter transcription, actives raise or lower the signal. In a few lines: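 Endogenous transcription factor activity read as reporter mRNA via RT-PCR and capillary electrophoresis, with gain or loss fitted bidirectionally against DMSO. Human HepG2 liver cells, transiently transfected CIS reporter constructs, 24 h exposure.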

Active and inactive are the calls of the source. The calls were made as follows: active = hit-call score of the fitted dose curve at least 0.9, where 1 is the maximum; inactive = score below 0.9.

Aryl hydrocarbon receptor (Homo sapiens), sequence (P35869 whole entry, looked up): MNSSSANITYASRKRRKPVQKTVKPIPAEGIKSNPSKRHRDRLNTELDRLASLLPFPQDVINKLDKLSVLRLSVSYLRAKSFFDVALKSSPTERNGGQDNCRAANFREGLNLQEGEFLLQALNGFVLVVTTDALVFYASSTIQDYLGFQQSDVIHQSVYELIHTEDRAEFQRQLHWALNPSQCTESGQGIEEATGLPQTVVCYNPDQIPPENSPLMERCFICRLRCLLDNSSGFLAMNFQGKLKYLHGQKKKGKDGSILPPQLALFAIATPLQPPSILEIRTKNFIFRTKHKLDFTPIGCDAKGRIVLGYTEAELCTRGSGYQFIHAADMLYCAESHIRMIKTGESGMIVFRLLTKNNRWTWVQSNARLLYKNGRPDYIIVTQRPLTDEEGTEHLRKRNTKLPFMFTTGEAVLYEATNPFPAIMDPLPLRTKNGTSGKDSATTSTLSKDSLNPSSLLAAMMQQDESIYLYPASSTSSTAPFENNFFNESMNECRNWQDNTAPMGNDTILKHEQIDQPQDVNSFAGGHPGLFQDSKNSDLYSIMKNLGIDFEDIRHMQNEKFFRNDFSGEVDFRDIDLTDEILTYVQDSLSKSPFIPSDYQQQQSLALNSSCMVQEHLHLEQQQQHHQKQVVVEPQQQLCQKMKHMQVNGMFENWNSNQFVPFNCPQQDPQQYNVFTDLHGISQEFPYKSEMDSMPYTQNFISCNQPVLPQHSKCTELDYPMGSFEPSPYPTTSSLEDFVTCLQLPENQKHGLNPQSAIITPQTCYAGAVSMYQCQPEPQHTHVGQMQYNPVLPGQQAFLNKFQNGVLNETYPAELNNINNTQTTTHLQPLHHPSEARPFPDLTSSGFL
Hepatocyte nuclear factor 3-beta (Homo sapiens), sequence (Q9Y261 whole entry, looked up): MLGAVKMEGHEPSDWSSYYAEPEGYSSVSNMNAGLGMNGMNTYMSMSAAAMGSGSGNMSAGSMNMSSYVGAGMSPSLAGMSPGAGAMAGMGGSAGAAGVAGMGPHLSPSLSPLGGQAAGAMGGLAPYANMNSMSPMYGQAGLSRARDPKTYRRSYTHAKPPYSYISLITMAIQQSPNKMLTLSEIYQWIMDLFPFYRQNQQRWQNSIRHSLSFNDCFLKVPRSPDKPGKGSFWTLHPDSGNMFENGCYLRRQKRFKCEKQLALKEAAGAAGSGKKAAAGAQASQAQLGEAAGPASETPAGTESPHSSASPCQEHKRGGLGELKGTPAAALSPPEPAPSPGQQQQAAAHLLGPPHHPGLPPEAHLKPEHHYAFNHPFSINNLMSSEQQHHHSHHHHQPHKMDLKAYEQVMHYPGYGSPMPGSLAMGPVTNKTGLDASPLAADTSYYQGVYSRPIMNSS
Transcription factor E2F1 (Homo sapiens), sequence (Q01094 whole entry, looked up): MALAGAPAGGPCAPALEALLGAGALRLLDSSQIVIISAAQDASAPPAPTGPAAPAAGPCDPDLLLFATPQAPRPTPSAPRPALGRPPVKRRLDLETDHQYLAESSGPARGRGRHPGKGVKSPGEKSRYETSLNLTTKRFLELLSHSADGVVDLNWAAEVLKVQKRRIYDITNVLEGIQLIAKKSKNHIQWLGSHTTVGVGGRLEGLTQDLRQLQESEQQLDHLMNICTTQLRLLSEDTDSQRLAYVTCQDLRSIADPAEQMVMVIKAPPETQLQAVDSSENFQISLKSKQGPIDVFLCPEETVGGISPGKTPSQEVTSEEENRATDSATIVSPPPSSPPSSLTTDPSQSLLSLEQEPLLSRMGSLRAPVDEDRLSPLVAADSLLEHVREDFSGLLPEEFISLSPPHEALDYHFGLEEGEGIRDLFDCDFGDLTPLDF
Retinoic acid receptor alpha (Homo sapiens), sequence (P10276 whole entry, looked up): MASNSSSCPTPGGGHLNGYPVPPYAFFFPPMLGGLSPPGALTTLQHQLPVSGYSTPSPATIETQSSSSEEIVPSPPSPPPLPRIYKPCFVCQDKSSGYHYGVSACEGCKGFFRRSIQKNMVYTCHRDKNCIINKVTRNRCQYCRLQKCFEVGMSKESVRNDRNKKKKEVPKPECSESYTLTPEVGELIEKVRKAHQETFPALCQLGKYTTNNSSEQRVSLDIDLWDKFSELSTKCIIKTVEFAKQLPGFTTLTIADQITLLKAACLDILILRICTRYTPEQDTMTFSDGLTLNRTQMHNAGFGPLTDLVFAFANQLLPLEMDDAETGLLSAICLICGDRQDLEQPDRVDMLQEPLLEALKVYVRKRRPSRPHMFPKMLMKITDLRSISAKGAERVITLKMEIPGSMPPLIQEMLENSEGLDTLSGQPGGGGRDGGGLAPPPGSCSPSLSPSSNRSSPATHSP

As for `OCCCc1cccnc1`, the molecule was classed as inactive in assay [1], in assay [2], in [3], in [4], in assay [5] and in assay [6]. Also, the molecule was classed as inactive in assay [7], in assay [8], in [9], in [10], in assay [11] and in assay [12]. In addition, the outcome in [13], in [14], in assay [15], in assay [16] and in assay [17] was inactive.

Consider `CCN=C1C=CC(=C(c2ccc(N(CC)CC)cc2)c2ccc(N(CC)CC)cc2)c2ccccc21`, for which the concentration at half-maximal activity (AC50) in [1] is 1.17 µM (active); in assay [2], 0.0334 µM (active); in [3], 0.905 µM (active); in assay [18], 0.655 µM (active); in [4], 0.0482 µM (active); in [7] it was 0.0688 µM (active). Further, the figures for the AC50 in [10] and in assay [12] were 2.01 µM (active) and 0.78 µM (active), respectively. Also, the call in [8], in assay [9], in assay [11], in [13], in [14] and in [19] was inactive. The molecule was called inactive in assay [15], in [16] and in assay [17].

As to `C=CC(=O)OCCC(F)(F)C(F)(F)C(F)(F)C(F)(F)F`, the outcome in assay [1], in assay [2], in [3], in assay [4], in assay [6] and in [8] was inactive. Besides, the call in [9], in [10], in assay [11], in assay [12], in assay [15] and in assay [16] was inactive. Also, the AC50 in [18] is 94 µM (active); in assay [5], 213 µM (active); in assay [7] it was 101 µM (active).

For `CCCCCCCCCCCC(=O)Cl`, the molecule was called inactive in assay [1], in [2], in assay [3], in assay [4], in [6] and in assay [7]. For the same molecule, the result in [9], in [10], in [11], in assay [12], in assay [14] and in assay [19] was inactive. Also, the molecule was called inactive in assay [15], in assay [16] and in assay [17]. The figures for the AC50 in assay [18] and in [8] were 163 µM (active) and 65.6 µM (active), respectively.

In the case of `COC(=O)c1ccc(C=O)cc1`, the molecule was classed as inactive in assay [1], in assay [2], in [3], in assay [5], in assay [6] and in assay [7]. Further, the molecule was classed as inactive in assay [8], in assay [9], in assay [10], in assay [11], in assay [12] and in [13]. The outcome in [14], in assay [19], in assay [15], in [16] and in assay [17] was inactive. Besides, in assay [4], the AC50 was 105 µM (active).

As to `CCOC(OCC)OCC`, the outcome in assay [1], in assay [2], in assay [3], in [18], in [5] and in [6] was inactive. Also, the result in [7], in [8], in assay [9], in assay [10], in [12] and in assay [19] was inactive. The outcome in [15], in [16] and in assay [17] was inactive. Besides, the concentration at half-maximal activity (AC50) in [4] is 31.6 µM (active).

On to `O=C(c1ccccc1)c1ccc(O)cc1O`, for which the result in assay [1], in assay [2], in assay [18], in assay [4], in [5] and in [6] was inactive. The call in [7], in assay [8], in assay [9], in [10], in assay [11] and in assay [12] was inactive. Further, the outcome in assay [13], in [19], in assay [15], in assay [16] and in assay [17] was inactive. Besides, in [3], the AC50 is 123 µM (active).

These data come from PubChem BioAssay (EPA / NIEHS).
